Our source for the growth values is PubChem BioAssay (NCI).

Values joined by “and” are separate entries in the source; they are usually repeats but may differ in a detail not shown here. Equal values may be shown once. About 83,000 compounds went through this panel and 20% of them were active in at least one assay; those are over-represented in the sample as a whole.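 Negative percent growth values reflect cell death: -40 means 40% of the cells present at the start died, and -100 means all died.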 Unmarked numbers belong to inactive results. Active and inactive are the calls of the source. Rule for the calls: active = growth percent below 10; inactive = the rest.

What all share (assay): NCI-60 one-dose screen, 48 h (100 = growth as untreated, 0 = no growth, -100 = all killed)
The test system of one test is HCT-15 colon. As to conditions: 10 µM.
The next test concerns HT29 colon. Particulars: 10 µM.
The next test has as its system SNB-75 CNS. Particulars: 10 µM.
The next test concerns U251 CNS. As to conditions: 10 µM.
The next test concerns PC-3 prostate. As to conditions: 10 µM.
For another test, the system named is SK-MEL-5 melanoma. As to conditions: 10 µM.
In another test the test system is UACC-62 melanoma.
The subject of another test is SK-MEL-28 melanoma. Particulars: 10 µM.
In the next test the test system is LOX IMVI melanoma. As to conditions: 10 µM.
The next test relates to SNB-19 CNS. Particulars: 10 µM.

With `OCCN(CCO)C(=S)S`, the growth was 104% in the test with HCT-15 colon; 113% in the test on HT29 colon; 129% with SNB-75 CNS; 102% in the test on U251 CNS; 104% in the test with PC-3 prostate; 94.8% in the test with SK-MEL-5 melanoma. Also, the results for the growth in the test on UACC-62 melanoma (10 µM unless noted) and in the test on SK-MEL-28 melanoma were 91.7% and 113%, respectively.

As to `COc1ccc(Oc2c(I)cc(CC(NC(C)=O)C(=O)O)cc2I)cc1` (stereo unspecified), the growth with HCT-15 colon is 96.6%; in the test with HT29 colon, 85.2%; in the test on SNB-75 CNS, 87.1%; with U251 CNS, 86.5%; in the test with PC-3 prostate it was 69.5%; in the test on SK-MEL-5 melanoma, 60.7%. The values for the growth in the test with UACC-62 melanoma (10 µM unless noted), in the test with LOX IMVI melanoma and in the test with SK-MEL-28 melanoma were 73.5%, 70% and 103%, respectively.

For the molecule `COC(=O)C(C)Oc1ccc(OC#N)cc1` (stereo unspecified), the growth in the test with HCT-15 colon is 99.7%; with HT29 colon, 102%; with SNB-75 CNS it was 88.9%; in the test with U251 CNS, 101%; in the test on PC-3 prostate, 86.4%; in the test on SK-MEL-5 melanoma, 99%. Besides, the growth with UACC-62 melanoma (10 µM unless noted) is 86.8%; in the test on LOX IMVI melanoma, 93.2%; in the test on SK-MEL-28 melanoma it was 106%.

As to `COc1ccc2c(c1)CCc1c-2n[nH]c1-c1[nH]nc2c1CCc1cc(OC)ccc1-2`, the growth in the test with HCT-15 colon is 35.6%; in the test on HT29 colon, 52.3%; in the test on SNB-75 CNS, 29.3%; in the test on U251 CNS it was 54.2%; in the test with PC-3 prostate, 50.4%; with SK-MEL-5 melanoma, 37.2%. Further, the growth in the test with UACC-62 melanoma (10 µM unless noted) was 25.8%; in the test on LOX IMVI melanoma, 43.8%; in the test on SK-MEL-28 melanoma, 58.7%.

Take `O=[N+]([O-])c1cccc(C(F)(F)F)c1`: the growth was 93.8% in the test with HCT-15 colon; 98.7% in the test on HT29 colon; 103% with SNB-19 CNS; 104% in the test on U251 CNS; 94.6% with PC-3 prostate; 107% in the test on SK-MEL-5 melanoma. Also, the figures for the growth in the test with UACC-62 melanoma (10 µM unless noted) and in the test with LOX IMVI melanoma were 101% and 99.7%, respectively.

Turning to `COc1ccc(C(=O)C(Br)C(Br)C(=O)O)cc1` (stereo unspecified), the growth is 98.1% in the test on HCT-15 colon; 117% in the test on HT29 colon; 87.4% in the test on SNB-75 CNS; 104% in the test with U251 CNS; 110% with PC-3 prostate; 98.4% with UACC-62 melanoma (10 µM unless noted). The growth in the test on LOX IMVI melanoma is 97.7%; in the test with SK-MEL-28 melanoma it was 108%.

For the molecule `Oc1ccc(N=Nc2ccc(Br)cc2)c(O)c1`, the growth is 21.2% with HCT-15 colon; 93.5% in the test with HT29 colon; 38.5% in the test with SNB-19 CNS; 16.8% in the test with U251 CNS; 17% in the test on PC-3 prostate; 11.1% with SK-MEL-5 melanoma. The growth is 39.4% with UACC-62 melanoma (10 µM unless noted), 51.9% with LOX IMVI melanoma and 51.2% in the test on SK-MEL-28 melanoma.

As for `CC(=O)c1sc2c(c1OC(=O)c1ccc(Cl)cc1Cl)c(=O)n(-c1ccccc1)c(=S)n2-c1ccccc1`, the growth with HCT-15 colon is 3.9% (active); in the test with HT29 colon it was -23.9% (active); with SNB-19 CNS, 16.3%; in the test with U251 CNS, 1.6% (active); in the test on PC-3 prostate, -29.7% (active); with SK-MEL-5 melanoma, 42.7%. In addition, the growth is 29.4% in the test with UACC-62 melanoma (10 µM); -11.6% (active) and -45.7% (active) with UACC-62 melanoma (100 µM); -18.9% (active) in the test with LOX IMVI melanoma.

For `C#C[C@H]1CCCCCC1O` (stereo partly specified), the growth is 114% with HCT-15 colon; 107% with HT29 colon; 106% with SNB-19 CNS; 99.7% in the test with U251 CNS; 90.1% in the test on PC-3 prostate; 98.1% with SK-MEL-5 melanoma. In addition, the results for the growth with UACC-62 melanoma (10 µM unless noted), in the test with LOX IMVI melanoma and with SK-MEL-28 melanoma were 100%, 97% and 122%, respectively.

With `COc1cc2cc(OC(C)=O)c3cc4c(cc3c2c(OC)c1OC)OCO4`, the growth in the test on HCT-15 colon is 99.7%; in the test with HT29 colon, 101%; in the test with SNB-19 CNS, 105%; with U251 CNS, 103%; in the test on PC-3 prostate it was 94.7%; in the test on SK-MEL-5 melanoma, 99.5%. For the same molecule, the growth is 103% in the test with UACC-62 melanoma (10 µM unless noted), 94.9% in the test with LOX IMVI melanoma and 105% in the test with SK-MEL-28 melanoma.

As to `Cc1cc2nc(CC(=O)c3cccc([N+](=O)[O-])c3)c(=O)[nH]c2cc1C`, the growth was 77% in the test with HCT-15 colon; 68.2% with HT29 colon; 96.1% in the test with SNB-75 CNS; 95.1% with U251 CNS; 97.9% in the test with SK-MEL-5 melanoma; 65% in the test with UACC-62 melanoma (10 µM unless noted). For the same molecule, the values for the growth in the test with LOX IMVI melanoma and in the test with SK-MEL-28 melanoma were 72.8% and 97.7%, respectively.

Regarding `CCOc1ccc(/C=C/C(=O)c2ccccc2)cc1`, the growth is 92.4% with HCT-15 colon; 96.1% with HT29 colon; 92.2% in the test on SNB-19 CNS; 86.7% in the test on U251 CNS; 73.7% with PC-3 prostate; 99.6% with SK-MEL-5 melanoma. Moreover, the growth in the test on UACC-62 melanoma (10 µM unless noted) is 88.9%; in the test on LOX IMVI melanoma, 93.5%; in the test with SK-MEL-28 melanoma, 100%.

`O=C(c1ccc(O)cc1)c1ccc(O)cc1`: the growth in the test with HCT-15 colon is 99.6%; in the test on HT29 colon it was 106%; in the test with SNB-19 CNS, 111%; in the test with U251 CNS, 94.1%; in the test with SK-MEL-5 melanoma it was 99.3%; with UACC-62 melanoma (10 µM unless noted) it was 110%.

For the molecule `CCOc1ccc(/C=N/N=C(N)N)cc1OCC`, the growth in the test with HCT-15 colon is 97.6%; in the test with HT29 colon, 89.5%; with SNB-19 CNS, 97.6%; with U251 CNS, 103%; in the test with PC-3 prostate, 94.1%; in the test with SK-MEL-5 melanoma it was 98.5%. In addition, the growth with UACC-62 melanoma (10 µM unless noted) was 93.1%; with LOX IMVI melanoma, 101%; in the test with SK-MEL-28 melanoma, 92.4%.

Consider `O=C(O)c1cc([N+](=O)[O-])ccc1Cl`, for which the growth in the test with HCT-15 colon is 100%; in the test on HT29 colon, 84.3%; in the test with SNB-19 CNS, 99.4%; in the test with U251 CNS it was 106%; in the test with PC-3 prostate it was 88.8%; in the test on UACC-62 melanoma (10 µM unless noted), 95.6%. The growth in the test with LOX IMVI melanoma was 99.5%.

With `CCN(CC)CCNc1ccc(CO)c2sc3ccccc3c(=O)c12`, the growth in the test on HCT-15 colon is 27.2%; in the test on HT29 colon, 18.1%; with SNB-19 CNS it was 43.2%; in the test on U251 CNS, 32.4%; in the test with PC-3 prostate, 46.1%; with UACC-62 melanoma (10 µM unless noted), 30.6%. For the same molecule, the growth in the test with LOX IMVI melanoma is 28%.

Take `CCOC(=O)C(=O)C=P(c1ccccc1)(c1ccccc1)c1ccccc1`: the growth with HCT-15 colon was 102%; in the test with HT29 colon it was 106%; with SNB-19 CNS, 109%; in the test with U251 CNS, 107%; in the test with PC-3 prostate it was 96.4%; in the test with SK-MEL-5 melanoma, 102%. Moreover, the results for the growth in the test with UACC-62 melanoma (10 µM unless noted) and with LOX IMVI melanoma were 107% and 92.8%, respectively.
